Source: PubChem BioAssay AID1159580 (chemical genetic matrix, 2015)
In all, about 5,500 compounds went through this assay and about 2,000 (36%) were called active. Not shown: some 18% with an inconclusive outcome. No stated cut-off is given here; in the data, active means normalized growth mostly below about 0.91 (no sharp cut-off); inconclusive means no clear call, values can overlap the other calls; inactive means mostly above about 0.92. Some of the results follow.

Experiment: chemical genetic growth profiling, strain panel (AID 1159580);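 further: tested at 20 µM; growth read once vehicle control cultures reached saturation at 30 °C; 1 = growth at the plate median or of vehicle wells; lower values mean less growth of the strain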
Conditions: growth OD

Measured: normalized growth

COc1ccc2c3c1O[C@H]1C[C@@H](O)C=C[C@@]31CCN(C)C2
inactive: S. cerevisiae deletion strains, locus YJR075W, strain HOC1, active compounds read low 0.947 | S. cerevisiae deletion strains, locus YKL009W, strain mrt4, active compounds read low 1.02 | S. cerevisiae deletion strains, locus YKL068W, active compounds read low 1.02 | S. cerevisiae deletion strains, locus YKL085W, strain MDH1 (second series), active compounds read low 1 | S. cerevisiae deletion strains, locus YKL085W, strain MDH1, active compounds read low 1 | S. cerevisiae deletion strains, locus YKL160W, strain elf1, active compounds read low 0.996 | S. cerevisiae deletion strains, locus YKL190W, strain CNB1, active compounds read low 1.01 | S. cerevisiae deletion strains, locus YKR001C, strain vps1, active compounds read low 1.03 | S. cerevisiae deletion strains, locus YKR026C, strain gcn3, active compounds read low 0.974 | S. cerevisiae deletion strains, locus YKR091W, strain srl3, active compounds read low 0.99 | S. cerevisiae deletion strains, locus YLL001W, strain dnm1, active compounds read low 0.996 | S. cerevisiae deletion strains, locus YLL026W, active compounds read low 0.995 | S. cerevisiae deletion strains, locus YLL041C, strain sdh2, active compounds read low 0.999 | S. cerevisiae deletion strains, locus YLR027C, strain aat2, active compounds read low 0.989 | S. cerevisiae deletion strains, locus YLR039C, strain RIC1, active compounds read low 1.06 | S. cerevisiae deletion strains, locus YLR058C, strain SHM2, active compounds read low 1.01 | S. cerevisiae deletion strains, locus YLR102C, strain apc9, active compounds read low 1.02 | S. cerevisiae deletion strains, locus YLR113W, strain HOG1, active compounds read low 1.01 | S. cerevisiae deletion strains, locus YLR221C, strain rsa3, active compounds read low 1.02 | S. cerevisiae deletion strains, locus YLR258W, strain gsy2, active compounds read low 1 | S. cerevisiae deletion strains, locus YLR262C, strain YPT6 (second series), active compounds read low 0.984 | S. cerevisiae deletion strains, locus YLR262C, strain YPT6, active compounds read low 1.02 | S. cerevisiae deletion strains, locus YLR268W, strain sec22, active compounds read low 0.993 | S. cerevisiae deletion strains, locus YLR320W, strain mms22, active compounds read low 1.01 | S. cerevisiae deletion strains, locus YLR330W, strain CHS5, active compounds read low 1.01 | S. cerevisiae deletion strains, locus YLR342W, strain FKS1 (second series), active compounds read low 1.08 | S. cerevisiae deletion strains, locus YLR342W, strain FKS1, active compounds read low 1.01 | S. cerevisiae deletion strains, locus YLR357W, strain rsc2, active compounds read low 0.962 | S. cerevisiae deletion strains, locus YLR370C, strain arc18, active compounds read low 1 | S. cerevisiae deletion strains, locus YLR371W, strain rom2, active compounds read low 1.02 | S. cerevisiae deletion strains, locus YLR384C, strain iki3, active compounds read low 1.01 | S. cerevisiae deletion strains, locus YLR418C, strain cdc73, active compounds read low 0.991 | S. cerevisiae deletion strains, locus YML016C, strain PPZ1, active compounds read low 1 | S. cerevisiae deletion strains, locus YML032C, strain rad52, active compounds read low 1.04 | S. cerevisiae deletion strains, locus YML120C, strain ndi1, active compounds read low 0.979 | S. cerevisiae deletion strains, locus YML124C, strain tub3, active compounds read low 1.01 | S. cerevisiae deletion strains, locus YMR058W, strain fet3, active compounds read low 0.989 | S. cerevisiae deletion strains, locus YMR078C, strain ctf18, active compounds read low 1.03 | S. cerevisiae deletion strains, locus YMR125W, strain sto1, active compounds read low 0.965 | S. cerevisiae deletion strains, locus YMR129W, active compounds read low 1.01 | S. cerevisiae deletion strains, locus YMR205C, strain PFK2, active compounds read low 0.992 | S. cerevisiae deletion strains, locus YMR223W, strain ubp8, active compounds read low 1.04 | S. cerevisiae deletion strains, locus YMR231W, strain pep5, active compounds read low 1 | S. cerevisiae deletion strains, locus YMR263W, strain SAP30, active compounds read low 0.991 | S. cerevisiae deletion strains, locus YMR307W, strain GAS1, active compounds read low 1.06 | S. cerevisiae deletion strains, locus YNL067W, strain RPL9B, active compounds read low 0.989 | S. cerevisiae deletion strains, locus YNL071W, strain lat1, active compounds read low 1.01 | S. cerevisiae deletion strains, locus YNL128W, strain TEP1, active compounds read low 0.974 | S. cerevisiae deletion strains, locus YNL153C, strain GIM3, active compounds read low 0.982 | S. cerevisiae deletion strains, locus YNL183C, strain NPR1, active compounds read low 0.948 | S. cerevisiae deletion strains, locus YNL209W, strain ssb2, active compounds read low 1 | S. cerevisiae deletion strains, locus YNL233W, strain BNI4, active compounds read low 0.995 | S. cerevisiae deletion strains, locus YNL248C, strain rpa49, active compounds read low 0.996 | S. cerevisiae deletion strains, locus YNL250W, strain rad50, active compounds read low 1.01 | S. cerevisiae deletion strains, locus YNL271C, strain bni1, active compounds read low 1.02 | S. cerevisiae deletion strains, locus YNL298W, strain CLA4, active compounds read low 1.03 | S. cerevisiae deletion strains, locus YNL307C, strain MCK1, active compounds read low 1.05 | S. cerevisiae deletion strains, locus YNL322C, strain KRE1 (second series), active compounds read low 1 | S. cerevisiae deletion strains, locus YNL322C, strain KRE1, active compounds read low 1.01 | S. cerevisiae deletion strains, locus YNR049C, strain mso1, active compounds read low 1.01 | S. cerevisiae deletion strains, locus YNR052C, strain pop2, active compounds read low 1.02 | S. cerevisiae deletion strains, locus YOL006C, strain TOP1, active compounds read low 1.03 | S. cerevisiae deletion strains, locus YOL012C, strain htz1 0.856 | S. cerevisiae deletion strains, locus YOL147C, strain pex11, active compounds read low 1.01 | S. cerevisiae deletion strains, locus YOR001W, strain rrp6, active compounds read low 0.996 | S. cerevisiae deletion strains, locus YOR061W, strain CKA2, active compounds read low 1.01 | S. cerevisiae deletion strains, locus YOR069W, strain VPS5, active compounds read low 1.01 | S. cerevisiae deletion strains, locus YOR070C, strain gyp1, active compounds read low 1.01 | S. cerevisiae deletion strains, locus YOR080W, strain dia2, active compounds read low 0.994 | S. cerevisiae deletion strains, locus YOR083W, strain WHI5, active compounds read low 0.988 | S. cerevisiae deletion strains, locus YOR106W, strain vam3, active compounds read low 1 | S. cerevisiae deletion strains, locus YOR136W, strain idh2, active compounds read low 1.02 | S. cerevisiae deletion strains, locus YOR144C, strain elg1, active compounds read low 1.01 | S. cerevisiae deletion strains, locus YOR184W, strain ser1, active compounds read low 1.06 | S. cerevisiae deletion strains, locus YOR231W, strain MKK1, active compounds read low 0.987 | S. cerevisiae deletion strains, locus YOR265W, strain rbl2, active compounds read low 1 | S. cerevisiae deletion strains, locus YOR270C, strain vph1, active compounds read low 0.965 | S. cerevisiae deletion strains, locus YOR290C, strain snf2, active compounds read low 1.01 | S. cerevisiae deletion strains, locus YOR316C, strain cot1, active compounds read low 1.02 | S. cerevisiae deletion strains, locus YPL051W, strain arl3, active compounds read low 0.988 | S. cerevisiae deletion strains, locus YPL055C, strain LGE1, active compounds read low 0.935 | S. cerevisiae deletion strains, locus YPL078C, strain atp4, active compounds read low 1 | S. cerevisiae deletion strains, locus YPL106C, strain sse1, active compounds read low 1.01 | S. cerevisiae deletion strains, locus YPL240C, strain hsp82, active compounds read low 1.03 | S. cerevisiae deletion strains, locus YPL241C, strain CIN2, active compounds read low 1.01 | S. cerevisiae deletion strains, locus YPL256C, strain CLN2, active compounds read low 1.01 | S. cerevisiae deletion strains, locus YPR119W, strain clb2, active compounds read low 1 | S. cerevisiae deletion strains, locus YPR141C, strain kar3, active compounds read low 1.01 | S. cerevisiae deletion strains, locus YPR163C, strain tif3, active compounds read low 1.01 | S. cerevisiae deletion strains, locus YPR167C, strain met16, active compounds read low 1.01 | S. cerevisiae deletion strains, strain wtn01, active compounds read low 1 | S. cerevisiae strains, strain wild type, active compounds read low 1.02
